# From paper PMC8384837, “Expanding the binding specificity for RNA recognition by a PUF domain”
# What was measured:
# Assay in all cases: yeast three-hybrid, YBZ-1, SC-Leu-His + 0.5 mM 3-AT, 4 days
# Details in all cases: tags: N-Gal4 AD-HA kept; label: inside an RPR1-promoter hybrid RNA with tandem MS2 sites; ssRNA
# PUM1 PUF domain R3-SPR = PUM1 PUF domain R3-SPR (Homo sapiens, UniProt Q14671 828-1176, C935S;R936P;Q939R)
# In short: (§1)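 Matching RNA elements and Pumilio-1 PUF domain libraries, randomized at the three base-contacting residues of every repeat, were co-expressed from a centromeric plasmid in strain YBZ-1 (LexA–MS2 coat fusion, HIS3 reporter). The repeat regions were PCR-amplified and Illumina-sequenced from cells grown four days on SC-Leu (input) or SC-Leu-His + 0.5 mM 3-AT (selection). The interaction score is the log change in variant frequency from input to selection. It is computed in log2, with a pseudocount of 1 for absent variants.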
# PUM1 PUF domain R4-VPT = PUM1 PUF domain R4-VPT (Homo sapiens, UniProt Q14671 828-1176, N971V;H972P;Q975T)
# In short: as §1
# PUM1 PUF domain R4-PHV = PUM1 PUF domain R4-PHV (Homo sapiens, UniProt Q14671 828-1176, N971P;Q975V)
# In short: as §1
# PUM1 PUF domain R3-SQE = PUM1 PUF domain R3-SQE (Homo sapiens, UniProt Q14671 828-1176, C935S;R936Q;Q939E)
# In short: as §1
# PUM1 PUF domain R1-KSR = PUM1 PUF domain R1-KSR (Homo sapiens, UniProt Q14671 828-1176, S863K;R864S;Q867R)
# In short: as §1
# PUM1 PUF domain R5-SAS = PUM1 PUF domain R5-SAS (Homo sapiens, UniProt Q14671 828-1176, C1007S;R1008A;Q1011S)
# In short: as §1
sequence,measurement,setting,value
GGCUAGAACUAGUGGAUCCCCCGGCGCCCGGCGGCUCGAGCCCGGGUAAGUGUAACUAGUCUGCAUGCCGCCGGGCGCCAUGCCUGCAGGUCGACUCUAGAAAACAUG,binding signal,PUM1 PUF domain R3-SPR,1.77 log2 enrichment (interaction score)
GGCUAGAACUAGUGGAUCCCCCGGCGCCCGGCGGCUCGAGCCCGGGUAAGUGUAAUUAGUCUGCAUGCCGCCGGGCGCCAUGCCUGCAGGUCGACUCUAGAAAACAUG,binding signal,PUM1 PUF domain R3-SPR,3.06 log2 enrichment (interaction score)
GGCUAGAACUAGUGGAUCCCCCGGCGCCCGGCGGCUCGAGCCCGGGUAAGUGUAUAUAGUCUGCAUGCCGCCGGGCGCCAUGCCUGCAGGUCGACUCUAGAAAACAUG,binding signal,PUM1 PUF domain R4-VPT,2.12 log2 enrichment (interaction score)
same,binding signal,PUM1 PUF domain R4-PHV,7.14 log2 enrichment (interaction score)
GGCUAGAACUAGUGGAUCCCCCGGCGCCCGGCGGCUCGAGCCCGGGUAAGUGUACAUAGUCUGCAUGCCGCCGGGCGCCAUGCCUGCAGGUCGACUCUAGAAAACAUG,binding signal,PUM1 PUF domain R4-VPT,0.61 log2 enrichment (interaction score)
same,binding signal,PUM1 PUF domain R4-PHV,4.96 log2 enrichment (interaction score)
GGCUAGAACUAGUGGAUCCCCCGGCGCCCGGCGGCUCGAGCCCGGGUAAGUGUAAGUAGUCUGCAUGCCGCCGGGCGCCAUGCCUGCAGGUCGACUCUAGAAAACAUG,binding signal,PUM1 PUF domain R3-SQE,3.11 log2 enrichment (interaction score)
same,binding signal,PUM1 PUF domain R3-SPR,1.77 log2 enrichment (interaction score)
GGCUAGAACUAGUGGAUCCCCCGGCGCCCGGCGGCUCGAGCCCGGGUAAGUGUAAAUCGUCUGCAUGCCGCCGGGCGCCAUGCCUGCAGGUCGACUCUAGAAAACAUG,binding signal,PUM1 PUF domain R1-KSR,5.1 log2 enrichment (interaction score)
GGCUAGAACUAGUGGAUCCCCCGGCGCCCGGCGGCUCGAGCCCGGGUAAGUGUGAAUAGUCUGCAUGCCGCCGGGCGCCAUGCCUGCAGGUCGACUCUAGAAAACAUG,binding signal,PUM1 PUF domain R5-SAS,5.82 log2 enrichment (interaction score)
GGCUAGAACUAGUGGAUCCCCCGGCGCCCGGCGGCUCGAGCCCGGGUAAGUGUAAAUUGUCUGCAUGCCGCCGGGCGCCAUGCCUGCAGGUCGACUCUAGAAAACAUG,binding signal,PUM1 PUF domain R1-KSR,5.58 log2 enrichment (interaction score)
